Inconclusive results are not listed. Where a call stands in place of a potency, no number is given. A number with no mark means an inactive call. Active and inactive are the calls of the source. Calls follow the shape of the dose curve; as a rule, active = well fitted curve in the direction sought with a large enough effect; inconclusive = small, poorly fitted or top-dose-only effect, or another doubt; inactive = no such curve, though single readings can be large; an effect the other way counts as inactive or inconclusive.
Assays:
[1] = qHTS of pediatric cancer cell lines to identify multiple opportunities for drug repurposing: Primary screen for RD cells (AID 1347104); also: nearly all actives have a fitted effect of over 55% in size; also: potency is read from the fitted curve at half-maximal effect
Outline: (§1)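 Viability was measured as metabolically active cells after 48 hours of treatment, read by CellTiter-Glo luminescence. Compounds were tested at multiple final concentrations, giving concentration-response curves.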

[2] = qHTS of pediatric cancer cell lines to identify multiple opportunities for drug repurposing: Primary screen for MG 63 (6-TG R) cells (AID 1347105); also: nearly all actives have a fitted effect of over 50% in size; also: potency is read from the fitted curve at half-maximal effect
Outline: as §1

[3] = qHTS of pediatric cancer cell lines to identify multiple opportunities for drug repurposing: Primary screen for control Hh wild type fibroblast cells (AID 1347106);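 also: series mostly up to about 46 µM; a drop in luminescence marks cytotoxicity and a rise apparent proliferation; nearly all actives have a fitted effect of over 55% in size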
Outline: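 Cells (500-1,000/well) in growth media were settled 5 h at 37 degrees C, then given compounds for 48 h. Viability was read as CellTiter-Glo luminescence. Primary runs used MIPE at 11 points (0.78 nM-46 µM) and NPC at 8 points (0.59 nM-46 µM); follow-ups used 11 points.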

[4] = qHTS of pediatric cancer cell lines to identify multiple opportunities for drug repurposing: Primary screen for Rh41 cells (AID 1347108); also: nearly all actives have a fitted effect of over 70% in size; also: potency is read from the fitted curve at half-maximal effect;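 as to activity change, negative = cytotoxic: series mostly up to about 46 µM; luminescence drop marks cytotoxic hits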
Outline: as §1

[5] = qHTS of pediatric cancer cell lines to identify multiple opportunities for drug repurposing: Confirmatory screen for A673 cells (AID 1347110);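 also: cells exposed to compound for 48 h before the viability read; nearly all actives have a fitted effect of over 65% in size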; also: potency is read from the fitted curve at half-maximal effect
Outline: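 Concentration-response curves came straight from titrations: 11 points (0.78 nM to 46 µM) for MIPE and several concentrations (0.59 nM to 46 µM) for NPC in primary, 11 points in follow-up. Readout: ATP luminescence at 48 h.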

[6] = qHTS of pediatric cancer cell lines to identify multiple opportunities for drug repurposing: Confirmatory screen for BT-12 cells (AID 1347112); also: nearly all actives have a fitted effect of over 55% in size; also: potency is read from the fitted curve at half-maximal effect
Outline: (§2)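 Cells (500-1,000/well) rested 5 h, then received compounds for 48 h; metabolically active cells were measured by CellTiter-Glo luminescence. Final concentrations spanned up to 46 µM (MIPE, 11-point) or 0.59 nM-46 µM (NPC, 8-point) in primary screens, 11-point in follow-ups.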

[7] = qHTS of pediatric cancer cell lines to identify multiple opportunities for drug repurposing: Confirmatory screen for LAN-5 cells (AID 1347113); also: nearly all actives have a fitted effect of over 65% in size; also: potency is read from the fitted curve at half-maximal effect
Outline: as §2

[8] = qHTS of pediatric cancer cell lines to identify multiple opportunities for drug repurposing: Confirmatory screen for DAOY cells (AID 1347114); also: nearly all actives have a fitted effect of over 65% in size; also: potency is read from the fitted curve at half-maximal effect
Outline: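 Viability measured as metabolically active cells via CellTiter-Glo luminescence following 48 hours of compound exposure, 11-point dilutions in confirmatory testing. 500-1,000 cells/well plated 5 hours before dosing; controls were DMSO and 2.3 µM bortezomib.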

[9] = qHTS of pediatric cancer cell lines to identify multiple opportunities for drug repurposing: Confirmatory screen for SK-N-MC cells (AID 1347111);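 also: cells exposed to compound for 48 h before the readout; nearly all actives have a fitted effect of over 70% in size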
Outline: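 Seed 500-1,000 cells/well; rest 5 h at 37 degrees C. Pin-transfer compounds, 11-point titration. Incubate 48 h. Add CellTiter-Glo, 15 min RT, read luminescence.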

[10] = qHTS of pediatric cancer cell lines to identify multiple opportunities for drug repurposing: Primary screen for Rh30 cells (AID 1347107); also: series mostly up to about 46 µM; nearly all actives have a fitted effect of over 75% in size
Outline: as §2

With `c1ccc(-c2nc[nH]c2-c2ccccc2)cc1` the Potency [1] was “inactive”, the Potency [2] was “inactive” and the Potency [3] was “inactive”. The Potency [4] was “inactive”.
In the case of `NC(N)=NN=C(/C=C/c1ccc([N+](=O)[O-])o1)/C=C/c1ccc([N+](=O)[O-])o1`, the Potency [5] is reported as 2.61 µM (active), the Potency [6] is reported as 9.27 µM (active) and the Potency [7] is reported as 1.17 µM (active). For the same compound, the Potency [8] was 3.29 µM (active).
Work on `CCN[C@@H]1C[C@H](N)[C@@H](OC2OC(CN)=CCC2N)[C@H](O)[C@H]1O[C@H]1OC[C@](C)(O)[C@H](NC)[C@H]1O` (some centres not stated) yielded an activity change, negative = cytotoxic [9] of -2.44% [at 0.556 µM], an activity change, negative = cytotoxic [6] of -6.5% [at 0.556 µM] and an activity change, negative = cytotoxic [8] of 15.9% [at 0.556 µM].
For `NC(=O)n1c(O)c(C(=O)c2cccs2)c2cc(Cl)ccc21`, the Potency [3] was “inactive”, the Potency [10] was “inactive” and the Potency [4] was “inactive”.
In the case of `CCc1oc2ccccc2c1C(=O)c1cc(I)c(O)c(I)c1`, the Potency [2] is reported as “inactive”, the Potency [3] is reported as “inactive” and the Potency [10] is reported as “inactive”. For the same compound, the Potency [4] was “inactive”.
In the case of `CCOC(=O)[C@@](C)(N)Cc1ccc(O)c(O)c1`, the Potency [3] is reported as “inactive”.
In the case of `CN(C)CCC[C@@]1(c2ccc(F)cc2)OCc2cc(C#N)ccc21`, the Potency [2] is reported as “inactive”, the Potency [3] is reported as “inactive” and the Potency [10] is reported as “inactive”. For the same compound, the Potency [4] was “inactive”.
In the case of `CCOC(=O)c1c(N)sc2c1CCN(Cc1ccccc1)C2`, the Potency [2] is reported as “inactive”, the Potency [3] is reported as “inactive” and the Potency [10] is reported as “inactive”. The Potency [4] was “inactive”.
With `O=C(c1ccc(F)cc1)C1CCN(CCn2c(=S)[nH]c3ccccc3c2=O)CC1` the Potency [2] was “inactive”, the Potency [3] was “inactive” and the Potency [10] was “inactive”. For the same compound, the Potency [4] was “inactive”.
In the case of `CC(C)(Cc1c[nH]c2ccccc12)NCC(O)COc1ccccc1C#N` (configuration not stated), the Potency [2] is reported as “inactive”, the Potency [3] is reported as “inactive” and the Potency [10] is reported as “inactive”. For the same compound, the Potency [4] was “inactive”.
With `CCOc1ccccc1C(N)=O` the Potency [2] was “inactive”, the Potency [3] was “inactive” and the Potency [10] was “inactive”. The Potency [4] was “inactive”.
For `O=C(CCCN1CC=C(n2c(=O)[nH]c3ccccc32)CC1)c1ccc(F)cc1`, the Potency [2] was “inactive”, the Potency [5] was “inactive” and the Potency [7] was “inactive”.
For `O=c1[nH]c(=O)n([C@H]2C[C@H](O)[C@@H](CO)O2)cc1F`, the Potency [2] was “inactive” and the Potency [3] was “inactive”.
With `O=C(N/N=C/c1ccc([N+](=O)[O-])o1)c1ccc(O)cc1` the Potency [3] was “inactive”.
For `Cc1ccc(O)c([C@H](CCN(C(C)C)C(C)C)c2ccccc2)c1`, the Potency [2] was “inactive”, the Potency [3] was “inactive” and the Potency [4] was “inactive”.
In the case of `CCOC(=O)c1ccc(N)cc1`, the Potency [3] is reported as “inactive” and the Potency [4] is reported as “inactive”.
For `CCCCCCCCCCCCOCCOCCOCCOCCOCCOCCOCCOCCOCCO`, the Potency [3] was “inactive”, the Potency [10] was “inactive” and the Potency [8] was 14.7 µM (active).
For `CC[C@H](c1ccc(O)cc1)[C@@H](CC)c1ccc(O)cc1`, the Potency [2] was 13.3 µM (active), the Potency [3] was “inactive” and the Potency [10] was “inactive”. The Potency [4] was “inactive”.
With `CN1CCN(C2=Nc3cc(F)ccc3Cc3ccccc32)CC1` the Potency [3] was “inactive”, the Potency [10] was “inactive” and the Potency [4] was “inactive”.
In the case of `C#C[C@]1(O)CC[C@H]2[C@@H]3CCC4=Cc5oncc5C[C@]4(C)[C@H]3CC[C@@]21C`, the Potency [2] is reported as “inactive”, the Potency [3] is reported as “inactive” and the Potency [10] is reported as “inactive”. The Potency [4] was “inactive”.
In the case of `CC(C)n1c(/C=C/[C@@H](O)C[C@@H](O)CC(=O)O)c(-c2ccc(F)cc2)c2ccccc21`, the Potency [2] is reported as 0.841 µM (active) and the Potency [3] is reported as “inactive”.
With `CCN(CC)CCOC(=O)C(Cc1cccc2ccccc12)CC1CCCO1` (configuration not stated) the Potency [2] was “inactive”, the Potency [3] was “inactive” and the Potency [10] was “inactive”. The Potency [4] was “inactive”.
With `CCOC(=O)Nc1ccc2c(c1)N(C(=O)CCN1CCOCC1)c1ccccc1S2` the Potency [3] was “inactive”, the Potency [10] was “inactive” and the Potency [4] was “inactive”.
In the case of `CC(C)[C@@H]1CC[C@@H](C)CC1=O`, the Potency [1] is reported as “inactive”, the Potency [3] is reported as “inactive” and the Potency [4] is reported as “inactive”.
For `CCc1oc2ccccc2c1C(=O)c1cc(Br)c(O)c(Br)c1`, the Potency [3] was “inactive”, the Potency [10] was “inactive” and the Potency [4] was “inactive”.
In the case of `CC(=O)O[C@]1(C(C)=O)CC[C@H]2[C@@H]3C=C(Cl)C4=CC(=O)CC[C@]4(C)[C@H]3CC[C@@]21C`, the Potency [2] is reported as “inactive”, the Potency [3] is reported as “inactive” and the Potency [10] is reported as “inactive”.
In the case of `CC[C@]12CCCN3CCc4c(n(c5ccccc45)C(=O)C1)[C@@H]32`, the Potency [3] is reported as “inactive”.
For `N/C(=N\N=C\c1ccc(Cl)cc1)N/N=C/c1ccc(Cl)cc1`, the Potency [3] was “inactive”, the Potency [10] was “inactive” and the Potency [4] was “inactive”.
For `O=C(Oc1cccc2cccnc12)c1ccccc1`, the Potency [3] was “inactive”, the Potency [6] was 9.27 µM (active) and the Potency [7] was 9.27 µM (active). For the same compound, the Potency [8] was “inactive”.
With `CCCCCCCCCCC[C@@H](C[C@@H]1OC(=O)[C@H]1CCCCCC)OC(=O)[C@H](CC(C)C)NC=O` the Potency [3] was “inactive”, the Potency [10] was “inactive” and the Potency [4] was “inactive”. For the same compound, the Potency [5] was “inactive”, the Potency [6] was “inactive” and the Potency [7] was “inactive”. For the same compound, the Potency [8] was “inactive”.
For `CCO[C@@H]1O[C@H](C(COCc2ccccc2)OCc2ccccc2)[C@H](OCc2ccccc2)[C@H]1O` (some centres not stated), the Potency [3] was “inactive” and the Potency [10] was “inactive”.
For `CC(=O)OC[C@H]1O[C@@H](n2ncc(=O)[nH]c2=O)[C@H](OC(C)=O)[C@@H]1OC(C)=O`, the Potency [2] was “inactive”, the Potency [3] was “inactive” and the Potency [4] was “inactive”.
For `C[C@H]1[C@H]2CC[C@H]3[C@@H]4CC=C5C[C@@H](N(C)C)CC[C@]5(C)[C@H]4CC[C@]23CN1C`, the Potency [3] was “inactive” and the Potency [4] was “inactive”.
With `O=C(Nc1ncc([N+](=O)[O-])s1)c1cccs1` the Potency [3] was “inactive”.
In the case of `CC(C)=CCOc1ccc(/C=C/C(=O)c2ccc(OCC=C(C)C)cc2OCC(=O)O)cc1`, the Potency [2] is reported as 33.5 µM (active), the Potency [3] is reported as “inactive” and the Potency [10] is reported as “inactive”. The Potency [4] was “inactive”.
For `CN1CCc2cccc3c2[C@H]1Cc1ccc(O)c(O)c1-3`, the Potency [3] was “inactive”.
In the case of `NS(=O)(=O)c1cc(C(=O)O)cc(N2CCCC2)c1Oc1ccccc1`, the Potency [1] is reported as “inactive”, the Potency [3] is reported as “inactive” and the Potency [4] is reported as “inactive”.
In the case of `CCCCCCCCNC(C)C(O)c1ccc(SC(C)C)cc1` (configuration not stated), the Potency [2] is reported as 26.6 µM (active) and the Potency [3] is reported as “inactive”.
For `CCCCCCCCCCCCCC[N+](C)(C)Cc1ccccc1`, the Potency [1] was 21.1 µM (active) and the Potency [4] was 18.8 µM (active).
